Holding throughout (assay): NCI-60 one-dose screen, 48 h (100 = growth as untreated, 0 = no growth, -100 = all killed)
The test system of one assay is NCI-H226 lung. The conditions noted are these: 10 µM unless noted.
In a further assay the test system is NCI-H322M lung. Particulars: 10 µM unless noted.
A further assay relates to HOP-62 NSCLC. Particulars: 10 µM unless noted.
The next assay has as its system NCI-H460 lung. Particulars: 10 µM unless noted.
For a further assay, the system named is HOP-92 NSCLC. Particulars: 10 µM.
Another assay relates to NCI-H522 lung. Particulars: 10 µM unless noted.
The next assay has as its system A549/ATCC NSCLC. The conditions noted are these: 10 µM unless noted.
For another assay, the system named is 786-0 renal. Particulars: 10 µM unless noted.
In the next assay the test system is COLO 205 colon. The conditions noted are these: 10 µM unless noted.
The test system of the next assay is DU-145 prostate. Particulars: 10 µM unless noted.
In another assay the test system is K-562 leukemia. Particulars: 10 µM unless noted.
The test system of a further assay is MALME-3M melanoma. The conditions noted are these: 10 µM unless noted.
In another assay the test system is MDA-MB-231 breast. The conditions noted are these: 10 µM unless noted.
In a further assay the test system is RXF 393 renal. Particulars: 10 µM unless noted.
The next assay concerns SF-268 CNS. The conditions noted are these: 10 µM unless noted.
In a further assay the test system is SF-295 CNS. Particulars: 10 µM unless noted.
The subject of a further assay is SF-539 CNS. The conditions noted are these: 10 µM unless noted.
The test system of the next assay is UACC-257 melanoma. The conditions noted are these: 10 µM unless noted.
Another assay has as its system M14 melanoma. The conditions noted are these: 10 µM unless noted.

Compounds without any hit were thinned out: in the full panel of roughly 83,000, 20% have a hit.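 Percent growth is the endpoint: 0 to 100 indicates growth inhibition (40 means 60% inhibition), 0 means no net growth, and negative values indicate cell death.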 Unmarked numbers belong to inactive results. The source made the active and inactive calls. Rule for the calls: active = growth percent below 10; inactive = the rest.

Regarding `CCCCCCCn1cc2c(N[C@H](C)c3ccccc3)ncnc2n1`, the growth with NCI-H226 lung is 100%; with NCI-H322M lung, 101%; in the assay with HOP-62 NSCLC it was 95.7%; in the assay on NCI-H460 lung, 104%; in the assay on HOP-92 NSCLC, 94%; in the assay with NCI-H522 lung, 99.6%. For the same molecule, the growth in the assay on A549/ATCC NSCLC is 106%; with 786-0 renal, 105%; in the assay with COLO 205 colon it was 115%; in the assay on DU-145 prostate, 98.1%; in the assay on K-562 leukemia, 106%; with MALME-3M melanoma, 94.2%. Further, the growth in the assay with MDA-MB-231 breast was 98.4%; in the assay with RXF 393 renal it was 97.1%; in the assay on SF-268 CNS, 102%; in the assay with SF-295 CNS, 94.5%; in the assay on SF-539 CNS, 98.8%; in the assay on UACC-257 melanoma, 110%. Moreover, the growth in the assay with M14 melanoma is 99.8%.

As to `COc1ccc(-c2nc3ccc(-c4nnc(SCC(=O)Nc5ccc(C(=O)/C=C/c6ccc(Cl)cc6)cc5)o4)cc3[nH]2)cc1`, the growth with NCI-H226 lung is 94.1%; with NCI-H322M lung it was 100%; with HOP-62 NSCLC, 99.5%; with NCI-H460 lung, 104%; in the assay on HOP-92 NSCLC, 95%; with NCI-H522 lung it was 95.3%. The growth in the assay with A549/ATCC NSCLC is 105%; in the assay on 786-0 renal, 99.1%; in the assay with COLO 205 colon it was 117%; in the assay with DU-145 prostate it was 104%; in the assay with K-562 leukemia, 93.9%; in the assay with MALME-3M melanoma, 96.1%. The growth in the assay on MDA-MB-231 breast was 94.8%; with RXF 393 renal it was 98.2%; with SF-268 CNS, 94.9%; in the assay on SF-295 CNS, 95.9%; in the assay on SF-539 CNS it was 87.1%; in the assay with UACC-257 melanoma it was 107%. The growth in the assay with M14 melanoma was 105%.

On to `O=C(c1ccc(Cl)cc1)C1[C@H](c2ccc(Cl)cc2)[C@@H](c2ccccc2)NC12C(=O)Nc1ccccc12` (stereo partly specified), for which the growth with NCI-H226 lung was 53.5%; in the assay with NCI-H322M lung it was 65.5%; with HOP-62 NSCLC it was 69.6%; in the assay with NCI-H460 lung, 32.7%; in the assay with HOP-92 NSCLC, 50.4%; with NCI-H522 lung, 78%. The growth is 42.6% in the assay on A549/ATCC NSCLC; 64.2% in the assay with 786-0 renal; 73% in the assay with COLO 205 colon; 65.1% in the assay with DU-145 prostate; 33.6% with K-562 leukemia; 78.7% in the assay with MALME-3M melanoma. In addition, the growth in the assay on MDA-MB-231 breast is 53.6%; in the assay with RXF 393 renal it was 48%; with SF-268 CNS, 48.1%; in the assay with SF-295 CNS it was 45.6%; with SF-539 CNS it was 74.8%; in the assay with UACC-257 melanoma it was 75.2%.

Take `COc1ccc(/C=N/NC2=NC3C(S2)N(C)C(=O)N3C)cc1` (stereo unspecified): the growth was 57.9% in the assay with NCI-H226 lung; 47.5% in the assay with NCI-H322M lung; 29.1% with HOP-62 NSCLC; 9.74% (active) in the assay with NCI-H460 lung; 30.7% with HOP-92 NSCLC; -9.16% (active) in the assay with NCI-H522 lung. Moreover, the growth with A549/ATCC NSCLC is 48.6%; in the assay on 786-0 renal, 43.9%; with COLO 205 colon it was 7.48% (active); in the assay with DU-145 prostate it was 25.2%; with K-562 leukemia, 9.56% (active); in the assay with MALME-3M melanoma it was 39%. Moreover, the growth in the assay with MDA-MB-231 breast is 44.9%; in the assay with RXF 393 renal, -19.3% (active); in the assay with SF-268 CNS, 47.6%; with SF-295 CNS, 10.6%; in the assay on SF-539 CNS, 2.22% (active); in the assay on UACC-257 melanoma, 79.8%. In addition, the growth with M14 melanoma is 32.5%.

For `CC(=O)c1ccc(Nc2nc(SCC(C)C)nc(-c3ccccc3)c2C#N)cc1`, the growth in the assay on NCI-H226 lung is 55.5%; in the assay on NCI-H322M lung, 94.9%; in the assay with HOP-62 NSCLC, 25.9%; in the assay with NCI-H460 lung, 105%; in the assay with HOP-92 NSCLC, 44.6%; in the assay on NCI-H522 lung it was 87.3%. Moreover, the growth in the assay with A549/ATCC NSCLC was 101%; in the assay on 786-0 renal it was 53.9%; in the assay on COLO 205 colon, 119%; in the assay on DU-145 prostate, 107%; in the assay on K-562 leukemia it was 95.4%; with MALME-3M melanoma it was 94.9%. Further, the growth was 73.5% in the assay on MDA-MB-231 breast; -1.29% (active) in the assay with RXF 393 renal; 72% in the assay on SF-268 CNS; 17% in the assay on SF-295 CNS; 63.9% with SF-539 CNS; 105% in the assay with UACC-257 melanoma. Besides, the growth with M14 melanoma is 103%.

With `CCCCCCCn1cc2c(NCCc3ccccc3)ncnc2n1`, the growth with NCI-H226 lung is 103%; with NCI-H322M lung, 102%; with HOP-62 NSCLC, 94.1%; with NCI-H460 lung it was 100%; with HOP-92 NSCLC it was 94.2%; with NCI-H522 lung, 95.3%. Moreover, the growth with 786-0 renal is 99.5%; in the assay on COLO 205 colon, 129%; in the assay with DU-145 prostate, 102%; in the assay on K-562 leukemia it was 88.6%; in the assay with MALME-3M melanoma it was 94.4%; in the assay with MDA-MB-231 breast, 94%. Also, the growth with RXF 393 renal was 104%; in the assay with SF-268 CNS, 99.3%; in the assay with SF-295 CNS, 90%; in the assay on SF-539 CNS, 95.9%; in the assay with UACC-257 melanoma, 102%; with M14 melanoma, 100%.

As for `CCNC(=O)Oc1ccc(/C(=C(/C)c2ccccc2)c2ccc(OCCN3CCCCCC3)cc2)cc1`, the growth with NCI-H226 lung is 55%; in the assay with NCI-H322M lung it was 71.1%; with HOP-62 NSCLC, 6.15% (active); in the assay on NCI-H460 lung it was -67.3% (active); in the assay with HOP-92 NSCLC, -12.8% (active); in the assay on NCI-H522 lung, 63.8%. The growth in the assay with A549/ATCC NSCLC is 36.1%; with 786-0 renal, -91.7% (active); in the assay on COLO 205 colon, -75.7% (active); in the assay on DU-145 prostate, 38.7%; in the assay on K-562 leukemia, 2.41% (active); in the assay with MALME-3M melanoma, -70.8% (active). In addition, the growth is 6.37% (active) with MDA-MB-231 breast; -7.37% (active) with RXF 393 renal; 31.8% in the assay with SF-268 CNS; -1.08% (active) with SF-295 CNS; -74.5% (active) in the assay on SF-539 CNS; -48.9% (active) in the assay with UACC-257 melanoma. Also, the growth in the assay on M14 melanoma is -80.3% (active).

The record behind these values is PubChem BioAssay (NCI).
